The values that follow come from PubChem BioAssay (EPA / NIEHS).

Activity calls are given as the source filed them. Rule for the calls: active = hit-call score of the fitted dose curve at least 0.9, where 1 is the maximum; inactive = score below 0.9.

The nature of this experiment: CCTE_Shafer_MEA_acute_spike_number: CCTE's Neural Acute Assay for Total Number of Spikes, Shafer Lab (AID 2284008).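 For AC50: curve fitted for decrease in spike count so AC50 reflects inhibitors.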 The procedure: CCTE_Shafer_MEA_acute assay is conducted using Axion Biosystems 48 well microelectrode array (MEA) plates and Maestro recording system. Each well of the MEA plate contains a grid of 16 microelectrodes embedded in the culture surface. Electrically active cells, such as neurons, can be cultured over the electrodes, and electrical activity in these cells can be recorded extracellularly. The spontaneous firing of neurons is captured from each electrode on a microsecond timescale providing both temporally and spatially precise data. […] The CCTE_Shafer_MEA_acute assay uses primary cultures of rat cortical neurons. As these cultures mature over time, neural networks develop functional activity and form cohesive networks in which electrical activity can be highly coordinated. Baseline 40-minute recordings are made on days post-plating 13 or 15, followed by a secondary 40-minute recording after chemical exposure.CCTE_Shafer_MEA_acute_spike_number is a component of the CCTE_Shafer_MEA_acute assay. It measures the total number of spikes (action potential firings) in a 40-minute recording in a microelectrode array (MEA) using Axion Biosystems Maestro 768 channel amplifier with the AxIS adaptive spike detector. The recordings before and after chemical treatment are used to calculate a percent change in the spike number in each well. Data from the assay component CCTE_Shafer_MEA_acute_spike_number was analyzed into 1 assay endpoint. This assay endpoint, CCTE_Shafer_MEA_acute_spike_number, was analyzed in the negative analysis fitting direction relative to DMSO as the negative control and baseline of activity. Using a type of functional reporter, gain or loss-of-signal activity can be used to understand electrical activity.
Spontaneous activity in the cortical cultures was recorded using an Axion Biosystems Maestro 768 channel amplifier and Axion Integrated Studios (AxIS) v1.8 (or later) software. The amplifier recorded from all channels simultaneously (gain = 1200 x; sampling rate = 12.5 kHz/channel): raw signals were filtered with a Butterworth band-pass filter (300-5000 Hz), which filters out slower local field potentials leaving only fast potentials, i.e., "spikes", arising from extracellular currents associated with action potentials (Pine 2006; Wheeler and Nam 2011). On-line spike detection of filtered signals was conducted with the AxIS adaptive spike detector, using a threshold of 8x the root mean squared (rms) noise on each channel. Any electrodes with rms noise levels greater than 5 uV were grounded (e.g., no data were recorded). Once grounded, an electrode was grounded for the duration of the experiment. All recordings were conducted at 37 C. Wells were deemed usable if on the day of the exposure >/= 10 electrodes were active (defined as >/= 5 spikes/min). On DIV 13 or 15, a minimum of three wells from one cortical culture preparation were treated with each compound (0.03-40 uM). Prior to recording baseline activity, each mwMEA plate was placed in the Maestro at 37 C and allowed to sit for 20 min while firing rates stabilized. Baseline activity (40 min) was recorded before the addition of each compound. An additional 40 min of spontaneous activity was recorded in the presence of each compound. Changes in network parameters relative to baseline were assessed following compound treatment.
Regarding `CC(C)(c1ccc(O)cc1)c1ccc(O)cc1`, the AC50 was 5.7 µM (active).

As for `C=CCOC(Cn1ccnc1)c1ccc(Cl)cc1Cl` (centres undefined), the AC50 is 6.09 µM (active).

As to `Cc1nn(C)c(Oc2ccccc2)c1C=NOCc1ccc(C(=O)OC(C)(C)C)cc1`, the AC50 was 0.00424 µM (active).

For `CCCCC(CC)CN1C(=O)C2C3C=CC(C3)C2C1=O` (centres undefined), the AC50 was 30.1 µM (active).

Consider `CCCN(CCC)c1c([N+](=O)[O-])cc(C(F)(F)F)c(N)c1[N+](=O)[O-]`, for which the compound was called inactive.

With `O=C(c1ccccc1)C1CCCCC1`, the compound was classed as inactive.

With `O=C(Nc1ccc([N+](=O)[O-])cc1Cl)c1cc(Cl)ccc1O`, the half-maximal activity concentration (AC50) was 0.115 µM (active).

Regarding `OB(O)O`, the compound was classed as inactive.

For the compound `O=C(c1ccc(O)cc1O)c1ccc(O)cc1O`, the outcome was inactive.

For `CCNc1nc(N)nc(Cl)n1`, the call was inactive.

For the compound `N#CSCSc1nc2ccccc2s1`, the compound was called inactive.

As to `Oc1ccc(C(c2ccc(O)cc2)C(Cl)(Cl)Cl)cc1`, the AC50 was 4.04 µM (active).

Take `CC1(C)C(C=C(Cl)Cl)C1C(=O)OCc1cccc(Oc2ccccc2)c1` (centres undefined): the result was inactive.

In the case of `CSC(=O)c1cccc2nnsc12`, the call was inactive.

Regarding `O=C(O)c1ccccc1`, the result was inactive.

Regarding `CC(C)CCCCCCc1ccc(O)cc1`, the AC50 was 6.02 µM (active).

Regarding `C#CCOC(=O)[C@@H](C)Oc1ccc(Oc2ncc(Cl)cc2F)cc1`, the call was inactive.

In the case of `CC(C)(C)[C@@H](O)[C@@H](Cc1ccc(Cl)cc1)n1cncn1`, the result was inactive.

Take `COC(=O)c1ccccc1C(=O)O`: the call was inactive.
